Hits are enriched below; roughly 1.8% of the tested compounds scored in any of these assays.
GLP1R inv ag: acts as inverse agonist at human GLP-1 receptor | P43220 | HEK293 GLP-1R CRE-luciferase, luminescence, 24 h; GLP-1R form is constitutively active | Potency, µM (titrated, usually from 38.3 µM), inactives show at the top dose activity change, negative = inhibition, most hits filed as inhibitors | 410,000 tested, 1.6% active | AID 624417; also: % is scaled to controls: 0 for no effect and ±100 for the full control effect; nearly all actives have a fitted effect of over 55% in size
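Luminescence readout: a drop in cAMP-driven luciferase signal flags inverse agonism at a constitutively active GLP-1R stably expressed in HEK293. Compound exposure lasted 24 hr at 37 deg C, 5% CO2.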
PGK inhibitor: inhibitors of T. brucei phosphoglycerate kinase; P07378; AID 602233; PGK/GAPDH coupled, Kinase-Glo luminescence, 60 min; Potency, µM (top dose mostly 57.5 µM), for the others: at the highest dose activity change, negative = inhibition, hits mostly inhibitors; 380,000 tested, 0.043% active; also: % is scaled to controls: 0 for no effect and ±100 for the full control effect; nearly all actives have a fitted effect of over 60% in size
Target sequence (P07378 whole entry, looked up): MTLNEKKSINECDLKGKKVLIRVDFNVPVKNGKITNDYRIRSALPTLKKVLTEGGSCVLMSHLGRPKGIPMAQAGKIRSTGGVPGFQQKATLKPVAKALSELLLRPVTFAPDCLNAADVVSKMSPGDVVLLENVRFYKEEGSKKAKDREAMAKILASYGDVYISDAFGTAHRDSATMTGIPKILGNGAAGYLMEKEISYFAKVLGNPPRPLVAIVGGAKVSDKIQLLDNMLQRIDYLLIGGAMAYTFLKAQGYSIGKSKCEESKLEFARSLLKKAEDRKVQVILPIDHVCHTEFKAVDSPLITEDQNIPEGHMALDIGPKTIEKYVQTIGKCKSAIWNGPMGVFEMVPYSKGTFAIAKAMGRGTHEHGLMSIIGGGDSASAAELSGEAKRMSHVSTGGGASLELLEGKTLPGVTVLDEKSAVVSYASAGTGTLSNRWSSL
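Recombinant glycosomal PGK reaction used 1,3-bisphosphoglycerate generated in-well by GAPDH (100nM final) in 100mM TEA pH 7.6, 5mM MgCl2, 0.01% Tween-20. After 60 minutes at room temperature, ATP was read by Kinase-Glo Plus luminescence end-point.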
GLP-1R agonist: agonists of human GLP-1 receptor; HEK293 GLP-1R CRE-luciferase, luminescence, 4-6 h; cells express a hypersensitive GLP-1R form; P43220; Potency, µM (series often up to 45.6 µM), for the others: top-dose activation, usual class: activators; 380,000 tested, 0.007% active; also: % of control where 0% means no effect
Tb PFK inh: blocks T. brucei phosphofructokinase; O15648; T. brucei PFK, ADP-Glo luminescence; Potency, µM (titrated, usually from 57.5 µM), inactives show at the top dose activity, negative = inhibition, actives largely listed as inhibitors; 330,000 tested, 0.17% active;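 also: 0% = uninhibited 1x PFK enzyme wells and -100% = no-enzyme wells; nearly all actives have a fitted effect of over 60% in size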
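1.25 nM PFK with 0.5 mM F6P and 0.1 mM ATP in 0.1 M TEA pH 8.0, 5 mM MgCl2, incubated 45 min at room temperature; ADP measured by ADP-Glo luminescence; compounds titrated up to 57 uM.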
GLP1R cytotox: cytotoxicity in counter-screen for GLP-1R inverse agonists. HEK293 cAMP-luciferase reporter cells, luminescence, 24 h. Potency, µM (highest dose often 38.3 µM), inactives show at the top dose activity change, negative = inhibition, hits mostly inhibitors. 410,000 tested, 0.13% active. AID 624418;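 also: loss of luciferase light is scored as toxicity; % is scaled to controls: 0 for no effect and ±100 for the full control effect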
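Step one: seed cells (200 cells/uL, DMEM with 10% Nu serum, 1% pen-strep). Step two: 12-hour incubation at 37 deg C. Step three: pin 23 nL compound, incubate 24 hr. Step four: add luciferase reagent, read luminescence 12 min later.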
Pin1 inh: blocks the human prolyl isomerase Pin1; Q13526; Pin1 FP peptide displacement, HiFluor488, 10 min; Potency, µM (series often up to 115 µM), without a hit: top-dose activity, negative = inhibition, hits mostly inhibitors; 390,000 tested, 0.009% active; active = well fitted inhibition curve with a large enough effect in the polarisation, with a control signal flat, not every such curve was filed as active; inconclusive = small, poorly fitted or top-dose-only effect, or effect the other way, or a change in a side signal; inactive = no such curve, though single readings can be large or run the other way; the % refers to the polarisation; also: % is scaled to controls: 0 for no effect and ±100 for the full control effect
Target sequence (Q13526 whole entry, looked up): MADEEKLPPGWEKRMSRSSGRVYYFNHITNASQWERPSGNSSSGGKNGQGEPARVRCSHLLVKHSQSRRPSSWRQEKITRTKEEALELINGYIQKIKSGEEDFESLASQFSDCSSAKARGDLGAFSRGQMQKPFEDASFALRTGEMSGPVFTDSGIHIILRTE
Numbers without * were called inactive. Unless noted, calls follow the shape of the dose curve; as a rule, active = well fitted curve in the direction sought with a large enough effect; inconclusive = small, poorly fitted or top-dose-only effect, or another doubt; inactive = no such curve, though single readings can be large; an effect the other way counts as inactive or inconclusive. Potency is read from the fitted curve at half-maximal effect.

`COc1ccc(NS(=O)(=O)c2ccccc2C(=O)O)cc1` gave Pin1 inh -12%.
Cc1cc2[nH]c(=O)c(=O)[nH]c2cc1S(=O)(=O)Nc1ccc(OC(F)(F)F)cc1 was read as GLP1R inv ag 14%, PGK inhibitor -1%, GLP1R cytotox -4% and Pin1 inh 23%.
Cc1ccc(S(=O)(=O)c2ccc(C)cc2)cc1 was read as GLP1R inv ag -6%, PGK inhibitor -4%, GLP-1R agonist -8%, Tb PFK inh -4%, GLP1R cytotox -22% and Pin1 inh -4%.
For CCCCCCN1C[C@H](n2cc(-c3ccc(F)cc3)nn2)[C@@H](O)C[C@@H]1c1ccccc1 the results were GLP1R inv ag -19%, PGK inhibitor -10%, GLP-1R agonist -3% and GLP1R cytotox 3%.
CCN1CCN(Cc2ccc(NC(=O)Nc3ccc(SC)cc3)cc2)CC1 was read as GLP1R inv ag 7.9µM*, PGK inhibitor -10%, GLP-1R agonist 14%, Tb PFK inh -6%, GLP1R cytotox inconclusive and Pin1 inh 0%.
`CCn1ncc(Br)c1C(=O)Nc1ccc(C(C)C)cc1` gave GLP1R inv ag 8.9µM*, PGK inhibitor 6%, GLP-1R agonist inconclusive, Tb PFK inh -1%, GLP1R cytotox 3% and Pin1 inh inconclusive.
`COC(=O)c1[nH]c2ccc(C)cc2c1NS(=O)(=O)c1ccc(F)c(C)c1` gave GLP1R inv ag 10µM*, PGK inhibitor inactive, GLP-1R agonist 4%, Tb PFK inh 1%, GLP1R cytotox -3% and Pin1 inh 9%.
COc1ccc(/C=C2\CN(Cc3ccccc3)C/C(=C\c3ccc(OC)c(O)c3)C2=O)cc1O was read as GLP1R inv ag 8.9µM*, PGK inhibitor inactive, GLP-1R agonist -9%, Tb PFK inh 2%, GLP1R cytotox inconclusive and Pin1 inh 16%.
`Cc1c(Cl)ccc2c(C(=O)NCCCn3nccc3C)cc(-c3ccccn3)nc12` gave GLP1R inv ag inconclusive, PGK inhibitor 10%, GLP-1R agonist 0%, Tb PFK inh 0%, GLP1R cytotox -4% and Pin1 inh 6%.
Screening CCOC(=O)c1cc(-c2ccc(F)cc2)n(CCC(=O)NCc2ccc(C)cc2)c1C returned GLP1R inv ag 10µM*, PGK inhibitor -3%, GLP1R cytotox -6% and Pin1 inh -8%.
`CCOC(=O)c1c2c(n(C)c1C)C(=O)C(=O)c1ccc(Br)cc1-2` gave GLP1R inv ag inconclusive, PGK inhibitor -13%, GLP-1R agonist 10%, GLP1R cytotox -23% and Pin1 inh -3%.
For COc1cc(F)c(S(=O)(=O)N2CCN(S(=O)(=O)c3cccc(N)c3)CC2)c(F)c1 the results were Pin1 inh 3%.
Screening CO/N=C(\Cn1ncc(N2CCCC2)c(Br)c1=O)c1ccc(Cl)cc1 returned GLP1R inv ag 11µM*, PGK inhibitor 0%, GLP-1R agonist 13%, Tb PFK inh -3%, GLP1R cytotox -18% and Pin1 inh 1%.
Cc1ccc(NS(=O)(=O)c2ccc(C(=O)N3CCC3)cc2)cc1 was read as GLP1R inv ag -19%, PGK inhibitor -6%, GLP-1R agonist 11%, Tb PFK inh 5%, GLP1R cytotox 5% and Pin1 inh -7%.
For CCN1CCN(C(=O)CCN(CC(C)C)c2nc(-c3cccs3)nc3ccccc23)CC1 the results were Pin1 inh -4%.
`Cn1c(O)c(N=NC(N)=S)c2ccccc21` gave GLP-1R agonist 18%.
Screening Cc1cccc(C)c1NC(=O)C(C)c1ccc(-c2ccccc2)c(F)c1 (stereo not given) returned GLP1R inv ag 10µM*, PGK inhibitor 2%, GLP-1R agonist -13%, GLP1R cytotox -4% and Pin1 inh 0%.
For CC(C)NC(=S)NN(c1ccccc1)c1ccccc1 the results were GLP1R inv ag 11µM*, PGK inhibitor -1%, GLP-1R agonist -3%, Tb PFK inh 2%, GLP1R cytotox -19% and Pin1 inh -4%.
COc1ccc(N2CCN(C(=O)c3oc4ccccc4c3NC(=O)Cc3cccc(OC)c3)CC2)cc1 was read as GLP1R inv ag 8.9µM*, PGK inhibitor -2%, GLP-1R agonist 3%, Tb PFK inh 2%, GLP1R cytotox -13% and Pin1 inh -2%.
For COc1ccc(COc2cc(-c3cccc(OC)c3)nc3ccc(NC(=O)c4cccnc4)cc23)cc1 the results were GLP1R inv ag 2.8µM*, PGK inhibitor -5%, GLP-1R agonist 12%, Tb PFK inh 0%, GLP1R cytotox -20% and Pin1 inh 2%.
COc1ccc(-n2cc(-c3ccccc3)c3c(NCCc4ccc(OC)c(OC)c4)ncnc32)cc1 was read as GLP1R inv ag inconclusive, PGK inhibitor -9%, GLP1R cytotox -11% and Pin1 inh 13%.
`CCCCCCCOC(=O)C[N+](C)(C)CCOC1CC2CCC1(C)C2(C)C` (stereo not given) gave GLP1R inv ag inconclusive, PGK inhibitor -1%, GLP-1R agonist 7%, Tb PFK inh 5%, GLP1R cytotox 11µM* and Pin1 inh 2%.
For O=c1[nH]c(=O)n(C(c2ccccc2)(c2ccccc2)c2ccccc2)cc1N(CCO)CCO the results were GLP1R inv ag 10µM*, PGK inhibitor 0%, GLP-1R agonist -1%, GLP1R cytotox 7% and Pin1 inh 2%.
`Cc1cc2c(s1)c1cnn(Cc3ccc(SC(F)(F)F)cc3)c(=O)c1n2C` gave Pin1 inh -19%.
`Cc1cccc(OC(=O)c2snnc2C)c1` gave GLP1R inv ag -13%, PGK inhibitor 9%, GLP1R cytotox 3% and Pin1 inh -4%.
COC(=O)c1c(C)c2c(C)cc3ccccn3c-2c1C(=O)OC was read as GLP1R inv ag -19%, PGK inhibitor 0%, GLP-1R agonist 30%, Tb PFK inh -2%, GLP1R cytotox 2% and Pin1 inh inconclusive.
`COc1cc(/C=N/Nc2nc(N3CCCCC3)nc(N3CCCCC3)n2)ccc1OC(=O)c1ccco1` gave Tb PFK inh -6%.
C/C(=N\NC(=S)Nc1ccc(C)cc1)c1cccc(N)c1 was read as GLP1R inv ag inconclusive, PGK inhibitor 1%, GLP-1R agonist 10%, Tb PFK inh 3%, GLP1R cytotox 4.5µM* and Pin1 inh -2%.

Bioassay records as filed in PubChem BioAssay.
